This note sets out measurements from the supplement of paper PMC12339681.

Counter-ions that a name gives are not always drawn.

This experiment concerns PBMC-derived induced microglia-like cells (piMGLC). Briefly: synaptosome phagocytic index relative to DMSO control (fraction of DMSO); higher = more phagocytosis. The following applies: concentration: 10 uM (2 uM for compounds listed in Table S2); pretreatment time: 24 h; assay time: 3 h.
With `CN(C)CCC=C1c2ccccc2C=Cc2ccccc21` [Cyclobenzaprine_(hydrochloride)], the synaptosome phagocytic index turned out to be 0.59.

Consider `Cc1ccc(Nc2nccc(N(C)c3ccc4c(C)n(C)nc4c3)n2)cc1S(N)(=O)=O` [Pazopanib_(Hydrochloride)], for which the synaptosome phagocytic index was determined as 0.523.

Regarding `Fc1ccc(-c2c3cccc(C(F)(F)F)c3nn2Cc2ccc(F)cc2Cl)cc1`, the synaptosome phagocytic index amounted to 0.581.

In the case of `CN(CCOc1ccc(CC2SC(=O)NC2=O)cc1)c1ccccn1` (configuration not stated) [Rosiglitazone], the synaptosome phagocytic index is 1.19.

On to `Cc1cc([C@@]23c4ccccc4C(=O)N2CCN3C(=O)c2ccc(F)c(F)c2)ccc1Cl`, for which the synaptosome phagocytic index was found to be 0.335.

Turning to `N#Cc1cccc(C(=O)Nc2cc(-c3ccccc3)nn2-c2ccccc2)c1`, the synaptosome phagocytic index is 0.299.

Turning to `COC(=O)N[C@H](C(=O)N[C@@H](Cc1ccccc1)[C@@H](O)CN(Cc1ccc(-c2ccccn2)cc1)NC(=O)[C@@H](NC(=O)OC)C(C)(C)C)C(C)(C)C` [Atazanavir_(sulfate)], the synaptosome phagocytic index stood at 0.81.

With `CCC(C)C(N)C(=O)NCCN1CCOCC1` (configuration not stated) [LM11A-31_(dihydrochloride)], the synaptosome phagocytic index was determined as 0.844.

As to `C[C@H]1COc2c(N3CCN(C)CC3)c(F)cc3c(=O)c(C(=O)O)cn1c23` [Levofloxacin], the synaptosome phagocytic index turned out to be 1.16.

On to `C[C@@H](c1ncncc1F)[C@](O)(Cn1cncn1)c1ccc(F)cc1F` [Voriconazole], for which the synaptosome phagocytic index turned out to be 0.893.

For `CN(C)CCc1c[nH]c2ccc(Cn3cncn3)cc12` [Rizatriptan_(benzoate)], the synaptosome phagocytic index was found to be 1.11.

Take `NCCCS(=O)(=O)O` [Tramiprosate]: the synaptosome phagocytic index amounted to 1.14.

As for `CC1(C)S[C@@H]2[C@H](NC(=O)[C@H](NC(=O)N3CCN(S(C)(=O)=O)C3=O)c3ccccc3)C(=O)N2[C@H]1C(=O)O` [Mezlocillin_(sodium)], the synaptosome phagocytic index was found to be 0.977.

As for `Nc1nc2ccc(OC(F)(F)F)cc2s1` [Riluzole], the synaptosome phagocytic index turned out to be 0.991.

On to `CCN(CC)C(=O)C1(c2ccccc2)CC1CN` (configuration not stated) [Milnacipran_(hydrochloride)], for which the synaptosome phagocytic index came out at 1.35.

For the molecule `COc1ccc(-c2c(C)nn3c(C(F)(F)F)cc(C)nc23)c(F)c1F`, the synaptosome phagocytic index amounted to 0.98.

In the case of `CCCCCCCCCC(=O)O` [Decanoic_acid], the synaptosome phagocytic index amounted to 1.32.

On to `CN(C)CCCN1c2ccccc2CCc2ccccc21` [Imipramine_(hydrochloride)], for which the synaptosome phagocytic index turned out to be 0.863.

Take `CCCN[C@H]1CCc2nc(N)sc2C1` [Pramipexole]: the synaptosome phagocytic index came to 0.882.

As to `C=CC(=O)Nc1cc(Nc2nccc(-n3cc(CN(C)C)c(-c4ccccc4)n3)n2)c(OC)cc1N1CCOCC1` [Lazertinib], the synaptosome phagocytic index was 0.0589.

With `C[C@H]1OC[C@]2(c3cc(NC(=O)c4cnc(C(F)F)cn4)ccc3F)N=C(N)SC[C@H]12` [Elenbecestat], the synaptosome phagocytic index was 0.918.

For the molecule `Cn1cnc2c(F)c(Nc3ccc(Br)cc3Cl)c(C(=O)NOCCO)cc21` [Selumetinib], the synaptosome phagocytic index stood at 0.811.

Regarding `COc1ccccc1OCC(O)COC(N)=O` (configuration not stated) [Methocarbamol], the synaptosome phagocytic index was 0.902.

In the case of `CC(C)NCC(O)COc1ccc(CC(N)=O)cc1` (configuration not stated) [Atenolol], the synaptosome phagocytic index is 0.717.

In the case of `COc1ccc(C2CNC(=O)C2)cc1OC1CCCC1` (configuration not stated) [Rolipram], the synaptosome phagocytic index is 0.814.

`NC1CCN(c2cccc(Cl)n2)CC1`: the synaptosome phagocytic index turned out to be 0.648.

Consider `NC(=O)c1cnccn1` [Pyrazinamide], for which the synaptosome phagocytic index worked out at 1.21.

With `CCc1cc2c(cc1N1CCC(N3CCOCC3)CC1)C(C)(C)c1[nH]c3cc(C#N)ccc3c1C2=O` [Alectinib], the synaptosome phagocytic index is 0.538.

`CCCCN1C[C@H](O)[C@@H](O)[C@H](O)[C@H]1CO` [Miglustat_(hydrochloride)]: the synaptosome phagocytic index is 1.04.

For the molecule `CCCN(CCc1cccs1)[C@H]1CCc2c(O)cccc2C1` [Rotigotine], the synaptosome phagocytic index was 0.995.

With `COc1ccc(OCCN2CCN(C(=O)c3cc4ccccc4[nH]3)CC2)cc1`, the synaptosome phagocytic index was 1.22.

For the molecule `FC(F)(F)c1ccc(CNc2ccc(Cc3c[nH]c4ncc(Cl)cc34)cn2)cn1` [Pexidartinib], the synaptosome phagocytic index stood at 0.587.

Regarding `CCC1(C)CC(=O)NC1=O` (configuration not stated) [Ethosuximide], the synaptosome phagocytic index is 0.869.

Take `CC(C)(C)CCN1C[C@@H]2C(CNC(=O)c3cc(Cl)cc(Cl)c3)[C@@H]2C1` (some centres not stated): the synaptosome phagocytic index was determined as 0.191.

`CC(C)Nc1cccnc1N1CCN(C(=O)c2cc3cc(NS(C)(=O)=O)ccc3[nH]2)CC1` [Delavirdine_(mesylate)]: the synaptosome phagocytic index is 0.749.

Turning to `O=C(c1cc(Cc2n[nH]c(=O)c3ccccc23)ccc1F)N1CCN(C(=O)C2CC2)CC1` [Olaparib], the synaptosome phagocytic index was found to be 0.997.

As to `C[C@H]1[C@H](NC(=O)/C(=N\OC(C)(C)C(=O)O)c2csc(N)n2)C(=O)N1S(=O)(=O)O` [Aztreonam], the synaptosome phagocytic index was 0.528.
